# Screening data from PubChem.
# Pol iota inh: DNA polymerase iota (human) inhibition; Q9UNA4; Pol iota fluorescent replication assay, 10 min; Potency, µM (doses to about 115 µM), usual class: inhibitors; 390,000 compounds, 1% hits; AID 588590
#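 Fluorescent replication assay read twice, at 0 min and 10 min after adding 50 nM (final) substrate. Enzyme (10 nM) and compounds were first incubated 15 min at room temperature; enzyme-free buffer wells were negative controls.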
# Pol kappa inh-1: DNA polymerase kappa (human) inhibition | 400,000 compounds, 0.53% hits | purified Pol kappa, fluorescent DNA synthesis assay, 10 min | Q9UBT6 | Potency, µM (highest dose often 107 µM), most hits filed as inhibitors
# Target sequence (Q9UBT6 whole entry, looked up): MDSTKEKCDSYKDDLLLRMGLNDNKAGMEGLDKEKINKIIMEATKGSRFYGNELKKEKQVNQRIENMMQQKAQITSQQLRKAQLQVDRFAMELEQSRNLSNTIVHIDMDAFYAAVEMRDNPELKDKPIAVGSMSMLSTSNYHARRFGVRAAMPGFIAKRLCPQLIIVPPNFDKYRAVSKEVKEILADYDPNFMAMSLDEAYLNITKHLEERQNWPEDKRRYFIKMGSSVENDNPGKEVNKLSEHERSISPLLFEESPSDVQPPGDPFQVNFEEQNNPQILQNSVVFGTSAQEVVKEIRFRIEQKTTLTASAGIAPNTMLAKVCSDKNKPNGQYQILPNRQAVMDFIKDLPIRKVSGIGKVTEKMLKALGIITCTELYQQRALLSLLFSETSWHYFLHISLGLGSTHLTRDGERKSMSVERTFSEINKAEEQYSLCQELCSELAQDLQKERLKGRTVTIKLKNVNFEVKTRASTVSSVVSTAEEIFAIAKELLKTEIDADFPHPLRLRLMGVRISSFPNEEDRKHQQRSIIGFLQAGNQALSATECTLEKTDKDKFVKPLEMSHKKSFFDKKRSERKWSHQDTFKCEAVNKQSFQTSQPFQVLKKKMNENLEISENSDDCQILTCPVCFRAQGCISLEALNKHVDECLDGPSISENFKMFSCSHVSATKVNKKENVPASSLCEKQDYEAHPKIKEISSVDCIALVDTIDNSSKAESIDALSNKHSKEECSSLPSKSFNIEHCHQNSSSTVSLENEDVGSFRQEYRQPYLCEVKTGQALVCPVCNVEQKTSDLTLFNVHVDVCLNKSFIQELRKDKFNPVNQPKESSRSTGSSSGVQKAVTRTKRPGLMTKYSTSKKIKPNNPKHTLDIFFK
#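 50 nM final substrate added after 15 min RT preincubation of 10 nM Pol kappa with compound; fluorescence read at 0 and 10 min.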
# Pol beta inh-1: inhibitors of human DNA polymerase beta | P06746 | Pol beta primer extension/strand displacement, fluorescence kinetic | Potency, µM (titrated, usually from 114 µM), hits mostly inhibitors | 340,000 compounds, 1.3% hits | AID 485314
#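 10 nM enzyme + cpd, 15 min RT; start with substrate 50 nM final; read 0 min and after 10 min RT. Corrected, normalized data; 4-parameter Hill curve fit.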
# FEN1 inh-1: inhibitors of human flap endonuclease 1; P39748; Recombinant FEN1 flap cleavage, fluorescence, 15 min; Potency, µM (top dose mostly 114 µM), usual class: inhibitors; 390,000 compounds, 0.35% hits; further: nearly all actives have a fitted effect of over 65% in size
#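 With each library titrated from low to high concentration, compounds met 10 nM FEN1 for 15 min at room temperature before 50 nM substrate was added; readings at 0 and 15 min fed four-parameter Hill curve fits.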
# Pol eta inh-1: inhibitors of human DNA polymerase eta | Q9Y253 | recombinant Pol eta, fluorescent DNA replication assay | Potency, µM (highest dose often 114 µM), actives largely listed as inhibitors | 390,000 compounds, 1.2% hits
#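 Pol eta (10 nM) was preincubated with compounds for 15 min at room temperature, after which fluorescent replication substrate (50 nM final) was added to start the reaction. Fluorescence was read kinetically at 0 and 10 min.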
# TDP1 block: blocks human tyrosyl-DNA phosphodiesterase 1 | Q9NUW8 | recombinant TDP1, AlphaScreen DNA substrate cleavage | Potency, µM (doses to about 130 µM), most hits filed as inhibitors | 350,000 compounds, 0.28% hits | AID 485290; further: nearly all actives have a fitted effect of over 40% in size
#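 Steps: enzyme plus compound, 15 min RT; add biotin/phosphotyrosine-FITC oligonucleotide (15 nM final), react 5 min; add donor/acceptor beads (10 ug/ml final), 10 min; read AlphaScreen. Tdp1 at 1 nM final.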
# Pol beta inh-2: Inhibitors of human DNA polymerase beta, hit validation; shares compounds with Pol beta inh-1; Potency, µM, actives largely listed as inhibitors; 250 compounds, 87% hits; AID 540280; Pol beta primer extension/strand displacement, fluorescence kinetic; calls by dose curve
# Klenow counter: Klenow polymerase inhibition, pol beta selectivity check | 250 tested, under 10 active | activity change, negative = inhibition, % at 57.1 µM | Klenow exo- polymerase counter-screen, fluorescent DNA substrate | AID 540300 | shares compounds with Pol beta inh-1
# HIV RT inh: counter-screen for DNA polymerase beta inhibitors: HIV-1 RT inhibition | HIV-1 RT polymerase activity, counter-screen | 250 tested, under 10 active | shares compounds with Pol beta inh-1 | activity % (negative = inhibition, positive = activation), % at 57.1 µM
# POLB valid: DNA polymerase beta inhibition, radiolabeled validation. shares compounds with Pol beta inh-1. inhibition, % at 10 µM. 110 compounds, 91% hits. radiolabeled primer extension gel assay, phosphorimager;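 active means inhibition at 10 µM of 30% or more; inconclusive means no clear call, values can overlap the other calls; inactive means inhibition at 10 µM under 30%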
# PGK validate: validation of Trypanosoma brucei phosphoglycerate kinase inhibitors; shares compounds with Pol kappa inh-1; TbPGK coupled GAPDH assay, Kinase-Glo luminescence; Potency, µM (doses to about 57.5 µM), usual class: inhibitors; 500 compounds, 79% hits; AID 686980; further: nearly all actives have a fitted effect of over 65% in size
# POLI cherry-pick: Inhibitors of human DNA polymerase iota, confirmation; AID 720496; shares compounds with Pol kappa inh-1; Potency, µM, actives largely listed as inhibitors; 1,500 compounds, 77% hits; Pol iota primer extension, TAMRA/BHQ fluorescence
# Pol kappa inh-2: Pol kappa (human) inhibition, cherry-pick confirmation; shares compounds with Pol eta inh-1; purified Pol-kappa, fluorescent strand-displacement substrate; Potency, µM, hits mostly inhibitors; 920 compounds, 76% hits; AID 720501
# Pol eta inh-2: confirmation of human DNA polymerase eta inhibitors | shares compounds with Pol eta inh-1 | Pol eta primer extension, TAMRA/BHQ fluorescence, 10 min | Potency, µM, hits mostly inhibitors | 2,600 compounds, 64% hits
# FEN1 inh-2: confirmation of human FEN1 inhibitors; AID 720498; 880 compounds, 79% hits; FEN1 flap cleavage, TAMRA/BHQ2 fluorogenic DNA substrate; shares compounds with FEN1 inh-1; Potency, µM, hits mostly inhibitors; further: nearly all actives have a fitted effect of over 60% in size
# Numbers stand for hits; 0 = inactive; ? = inconclusive; - = no result given; [ ] = remark or other dose. The list is not random: actives were taken first. Their share in the collection is about 2.4%. Unless noted, the call rests on the fitted dose curve; in most records, active means well fitted curve in the direction sought with a large enough effect; inconclusive means small, poorly fitted or top-dose-only effect, or another doubt; inactive means no such curve, though single readings can be large; an effect the other way counts as inactive or inconclusive.
SMILES,Pol iota inh,Pol kappa inh-1,Pol beta inh-1,FEN1 inh-1,Pol eta inh-1,TDP1 block,Pol beta inh-2,Klenow counter,HIV RT inh,POLI cherry-pick,Pol eta inh-2,others
CCOc1cc2ccccc2cc1C(=O)OCC(=O)Nc1ccc(Br)cc1,0,0,-,0,-,-,-,-,-,-,-,
CN1C(=CC=C2C=C(I)C(=O)C(I)=C2)C(C)(C)c2ccccc21,3.5µM,?,?,32µM,?,0,-,-,-,34,48,Pol kappa inh-2=75;FEN1 inh-2=85
Cc1nc(C)c(C(=O)Nc2ncc([N+](=O)[O-])s2)o1,18µM,?,16µM,0,8.9µM,?,35,0,0,-,?,POLB valid=100;Pol kappa inh-2=30
CC1=C(C(=O)OC(C)C)C(c2ccc(Cl)cc2)n2c(s/c(=C\c3ccc(OCC(=O)O)cc3)c2=O)=N1 (stereo not given),?,0,3.5µM,?,8.9µM,-,7.1,0,0,38,60,FEN1 inh-2=67
CCOC(=O)C1CCN(c2nc(C)cc(C)c2C#N)CC1,0,0,0,0,0,0,-,-,-,-,-,
CC1=C(C#N)C(=O)NC(=O)/C1=C\c1ccc(-c2cc(C)c(C)cc2[N+](=O)[O-])o1,?,?,?,0,?,0,-,-,-,-,?,Pol kappa inh-2=?
CCc1ccc(-n2cccc2/C=C2/C(=N)N3C(=NC2=O)SN=C3S(C)(=O)=O)cc1,?,79µM,6.3µM,?,20µM,0,32,0,?,?,48,POLB valid=73;Pol kappa inh-2=67
O=C1N=c2ccccc2=C1c1sc(Nc2ccc(O)cc2)nc1O,8.9µM,35µM,20µM,?,32µM,0,7.9,0,0,47,?,Pol kappa inh-2=17;FEN1 inh-2=76
O=C1CCCC2=C1C1(CCSC1)N=C(Nc1nc3ccccc3o1)N2 (stereo not given),-,-,-,-,-,0,-,-,-,-,-,
COc1ccc(CN(Cc2ccccc2)C(C)=O)cc1COc1ccc(NC(C)=O)cc1,0,0,-,0,-,0,-,-,-,-,-,
O=C(Cc1ccc(S(=O)(=O)N2CCOCC2)s1)Nc1nc2c(s1)CCCC2,?,18µM,7.1µM,?,4µM,-,28,0,0,34,30,POLB valid=99;Pol kappa inh-2=21
COc1ccc(-c2ccc3c(c2)S(=O)(=O)c2cccc(C(=O)NCc4ccccc4Cl)c2C3=O)cc1OC,10µM,0,-,?,?,25µM,-,-,-,17,27,
COc1cc(NS(=O)(=O)c2ccc(NC(=S)NC(=O)/C=C/c3ccco3)cc2)ncn1,?,7.1µM,18µM,13µM,2.2µM,-,-,-,-,17,4.3,PGK validate=4.6µM;FEN1 inh-2=60
Cc1ccc(-c2cc(-c3ccco3)c(C#N)c(=O)[nH]2)cc1,?,?,11µM,?,28µM,-,22,0,0,21,15,POLB valid=96;FEN1 inh-2=67
O=C(Nc1cccc(-c2cn3ccccc3n2)c1)c1cc2ccccc2oc1=O,?,0,4µM,?,?,0,5.6,0,0,?,-,
O=c1c2c3c(sc2[nH]c(=S)n1Cc1ccco1)CCC3,18µM,?,8.9µM,?,20µM,?,16,0,0,42,43,
Cc1ccccc1OC1C=CC(C#Cc2ccc(Br)cc2)OC1CO (stereo not given),-,-,-,-,-,0[21 µM],-,-,-,-,-,
CCN(CC)c1ccc(NC(=O)CCS(=O)(=O)c2ccc(Br)cc2)c(C)c1,40µM,?,7.1µM,0,14µM,-,10,0,?,47,17,PGK validate=10µM;Pol kappa inh-2=7.5
COc1ccccc1CC(=O)NO,0,0,-,0,-,-,-,-,-,-,-,
O=C(Nc1cc(Cl)cc(Cl)c1)c1cnn2c1NC(=C1CC1)C=C2C(F)F,0,0,-,0,-,-,-,-,-,-,-,
Cc1ccc(S(=O)(=O)Cc2ccc(C(=O)N3CCc4ccccc4C3)o2)cc1,?,56µM,16µM,0,20µM,?,35,0,0,42,48,
COCCn1c(=NC(=O)c2ccc3c(c2)OCCO3)sc2cc(S(N)(=O)=O)ccc21,?,0,0,0,0,0,-,-,-,-,-,FEN1 inh-2=?
Cc1cc(C)n2c(SC/C(O)=C(\C#N)c3nc4ccccc4[nH]3)nnc2n1,11µM,45µM,18µM,?,3.2µM,?,35,0,0,-,76,POLB valid=100
CN(c1ccc(C(=O)NCc2ccco2)cc1)S(C)(=O)=O,0,0,0,0,0,0,-,-,-,-,-,
O=C(Nc1cc(C(F)(F)F)ccc1Cl)C(O)Cc1ccccc1 (stereo not given),-,-,-,-,-,0,-,-,-,-,-,
SMILES,Pol iota inh,Pol kappa inh-1,Pol beta inh-1,FEN1 inh-1,Pol eta inh-1,TDP1 block,Pol beta inh-2,Klenow counter,HIV RT inh,POLI cherry-pick,Pol eta inh-2,others
COC(=O)c1ccccc1NC(=O)c1noc2c1CCCC2,0,0,0,0,0,0,-,-,-,-,-,
Cc1cc(C)cc(NC(=O)Cn2c(=O)n(-c3cc(C)cc(C)c3)c(=O)c3oc4ccccc4c32)c1,0,0,0,0,0,0,-,-,-,-,-,
O=C(CSc1ccsc1[N+](=O)[O-])N1CCN(c2ccc(Cl)cc2)CC1,28µM,?,14µM,0,28µM,-,40,0,0,-,?,
CNC(=O)COC(=O)c1cc(-c2ccco2)nc2ccccc12,?,25µM,3.5µM,50µM,11µM,-,28,0,?,21,19,POLB valid=100;FEN1 inh-2=?
CC[C@]12c3[nH]c4ccccc4c3CCN1C(=O)C(CC(=O)NCCCn1ccnc1)C[C@@H]2C(=O)N1CCN(C(=O)C2CC2)CC1 (stereo not given in full),0,0,-,0,0,0,-,-,-,-,-,
CCCCCCc1cc2cc(-c3nnc(-c4ccccc4OC)o3)c(=O)oc2cc1O,?,20µM,14µM,45µM,8.9µM,0,7.1,0,0,-,-,PGK validate=10µM
